Here are results for five molecules from PubChem BioAssay.

Structures are written as SMILES. “And” between values parts separate entries of the source, which are not always exact repeats. Equal entries are not always repeated. For some assays here: Entries with a potency or affinity are not part of this list. The source made the active and inactive calls. Unless noted, no rule for the calls is given here.

Assay [1] concerns Hepatitis C virus NS3 helicase. The assay is described as follows: HCV NS3 helicase inhibitors, primary screen, biochemical, fluorescence polarization, LOPAC1280 library (AID 687035; in the data active = inhibition above about 37%). The settings on record: Purified HCV NS3 helicase, Cy5-dT15 ssDNA binding fluorescence polarization; stronger effect = higher value; concentration not given here.
Assay [2] can be described thus: Cy5 fluorescence quenching or enhancement artefacts, artefact control for HCV NS3 helicase inhibitor project, biochemical, LOPAC1280 (AID 687037). As to conditions: Cy5-DNA-NS3h complex fluorescence interference counterscreen.
Assay [3] can be described thus: stimulators of nuclear beta-catenin in C2C12, primary screen, imaging, WNT3A-conditioned medium, mouse C2C12, NPC library (AID 1117326; in the data active = nuclear beta-catenin stimulation mostly above about 4.2%, no sharp cut-off; inactive = mostly below about 10%). The settings on record: stronger effect = higher value.
A short description of assay [4]: stimulators of insulin release from INS-1E, primary screen, cell-based, 5 mM glucose, NPC library (AID 1117329;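 active = compound raises insulin release from rat beta cells at 5 mM glucose, no numeric limit stated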). The settings on record: rat INS-1E insulin secretion, at 10 µM, stronger effect = higher value.
Assay [5] in a line: growth inhibition of GSK3B-pretreated HCT116 cells – cell-based, CellTiter-Glo, 0.2 to 20 µM (AID 1117336;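 active = compounds lowering colon cancer cell viability after pretreatment blocking the GSK3B kinase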). As to conditions: HCT116 viability after GSK3B inhibitor, at 20 µM, stronger effect = higher value.
A short description of assay [6]: inhibition of endothelial tube formation, primary screen, imaging, VEGF stimulated, CD31 staining, tube area, NPC library (AID 1117340;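 active = compound that reduces growth-factor-driven endothelial tube area in a mixed cell culture, no cutoff stated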). The settings on record: VEGF-stimulated ADSC/ECFC co-culture, at 10 µM, stronger effect = higher value.
Assay [7] can be described thus: glucagon-like peptide 1 release enhancers, primary assay, NCI-H716 cell line, NPC library (AID 1117341;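 active = compound raises GLP1 secretion from the human gut endocrine cells, with no numeric limit stated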). The settings on record: NCI-H716 cells, at 10 µM, stronger effect = higher value.
The nature of assay [8]: HCT116 colon cancer cell growth inhibition, primary screen, CellTiter-Glo luminescence, NPC library (AID 1117342;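 active = compounds that lower survival of HCT116 colon cancer cells in the luminescence readout, no numeric limit stated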). The settings on record: at 20 µM (top of the series).
The nature of assay [9]: CellTiter-Glo luminescent readout of SW480 viability loss, NPC library primary (AID 1117343;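 active = compounds that lower viability of the colon cancer cells in the luminescence readout, with no numeric limit stated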). The settings on record: CellTiter-Glo luminescence; at 20 µM (top of the series).
Assay [10] can be described thus: decreased DLD-1 cellular survival, CellTiter-Glo luminescent readout, NPC compound collection, primary HTS (AID 1117346;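 active = compounds that lower survival of DLD-1 colon cancer cells in the luminescence readout, no cutoff given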). The settings on record: DLD-1 viability, CellTiter-Glo luminescence; at 20 µM (top of the series).
In assay [11] the target is Calcium-dependent protein kinase 1 (Plasmodium falciparum (isolate 3D7)) (UniProt P62344). As to the kind of experiment: PfCDPK1 kinase inhibitors, biochemical, TCAMS library (AID 1159585; cut-off not given, nearly all actives have IC50 up to about 0.98 µM;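 also: inhibitors leave more ATP so luminescence rises with inhibition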). As to conditions: recombinant PfCDPK1, Kinase-Glo ATP depletion luminescence.
Assay [12] addresses Plasmodium falciparum protein kinase 6 (PK6, PF3D7_1337100) (UniProt Q8IDW1). The assay is described as follows: PfPK6 kinase inhibitors, biochemical, TCAMS library (AID 1159586). As to conditions: recombinant PfPK6, Kinase-Glo ATP depletion luminescence.
Assay [13] in a line: liver-stage malaria parasite growth inhibition, primary screen, cell-based, HepG2, luciferase luminescence, HepG2 viability (AID 624349; in the data active = parasite load remaining mostly below about 12%, no sharp cut-off; inactive = mostly above about 10%;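 also: 100% = mean of DMSO negative control wells on the same plate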). As to conditions: P. berghei liver stage in HepG2, luciferase luminescence, concentration not given here; parasite load remaining: stronger effect = lower value; viability: measured here: HepG2 viability without parasites.
Assay [14] in a line: Cy5 fluorescence interference with SSB-bound oligo, artefact control for HCV NS3 helicase inhibitor project, biochemical, NIH Clinical Collection, E. coli SSB (AID 743268).
Assay [15] relates to Hepatitis C virus NS3 helicase. The assay is described as follows: HCV NS3 helicase inhibitors, primary screen, biochemical, fluorescence polarization, NIH Clinical Collection (AID 743270). As to conditions: NS3 helicase binding to Cy5-dT15 DNA, stronger effect = higher value, concentration not given here.
Assay [16] addresses Single-stranded DNA-binding protein (Escherichia coli (strain K12)) (UniProt P0AGE0). The assay is described as follows: E. coli SSB displacement from DNA, counter-screen for HCV NS3 helicase inhibitor project, biochemical, fluorescence polarization, NIH Clinical Collection (AID 743271; in the data active = inhibition above about 28%). The settings on record: stronger effect = higher value, concentration not given here.
Assay [17] in a line: fluorescence interference in NS3h assay format, artefact control for HCV NS3 helicase inhibitor project, biochemical, NIH Clinical Collection (AID 743272).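 Also: HCV NS3 helicase with a Cy5 labelled single stranded DNA probe.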 As to conditions: fluorescence interference counterscreen, stronger effect = lower value.
Assay [18] deals with Neuropilin-2 / VEGF-C interaction (human). The assay is described as follows: inhibitors of NRP2–VEGF-C binding, biochemical, microplate binding format, z-score (AID 743281). As to conditions: microplate NRP2/VEGF-C binding assay; stronger effect = lower value.

Sequence of Plasmodium falciparum protein kinase 6 (PK6, PF3D7_1337100) (Q8IDW1 1-305): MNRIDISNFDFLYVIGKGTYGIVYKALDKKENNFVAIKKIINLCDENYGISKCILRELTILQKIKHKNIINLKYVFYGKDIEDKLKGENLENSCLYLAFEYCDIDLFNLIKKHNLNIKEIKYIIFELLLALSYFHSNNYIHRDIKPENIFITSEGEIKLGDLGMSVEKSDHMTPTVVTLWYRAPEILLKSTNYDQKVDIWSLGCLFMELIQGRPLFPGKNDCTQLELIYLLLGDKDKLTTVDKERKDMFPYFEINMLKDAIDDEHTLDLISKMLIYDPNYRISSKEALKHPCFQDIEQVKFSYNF
Sequence of Calcium-dependent protein kinase 1 (Plasmodium falciparum (isolate 3D7)) (P62344 whole entry, looked up): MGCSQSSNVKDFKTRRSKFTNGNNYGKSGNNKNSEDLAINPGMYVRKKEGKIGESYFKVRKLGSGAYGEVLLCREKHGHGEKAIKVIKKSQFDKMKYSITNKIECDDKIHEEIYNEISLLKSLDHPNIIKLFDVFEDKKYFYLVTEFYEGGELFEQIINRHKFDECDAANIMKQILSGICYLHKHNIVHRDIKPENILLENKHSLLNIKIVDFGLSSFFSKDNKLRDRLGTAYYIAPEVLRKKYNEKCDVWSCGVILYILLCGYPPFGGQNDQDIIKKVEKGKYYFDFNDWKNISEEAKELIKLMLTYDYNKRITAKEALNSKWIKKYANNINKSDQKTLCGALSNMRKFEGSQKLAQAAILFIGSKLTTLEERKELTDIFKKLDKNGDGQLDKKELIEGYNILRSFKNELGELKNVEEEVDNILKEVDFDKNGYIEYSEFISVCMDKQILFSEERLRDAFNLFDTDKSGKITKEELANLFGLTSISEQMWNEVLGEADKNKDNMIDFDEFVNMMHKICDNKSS

For `CCCCCCCC/C=C\CCCCCCCC(=O)NCc1ccc(O)c(OC)c1`, the inhibition in assay [1] was -4% (inactive). Besides, the fluorescence ratio (interference) in assay [2] was 1 (inactive). In addition, the nuclear beta-catenin stimulation was 0% (inactive) in assay [3] (at 10 µM) and -1.2% in [3] (stimulation, at 2 µM). Besides, the insulin secretion stimulation in [4] was 3.15% (inactive). Also, in assay [5], the viability decrease is 26.6% (inactive). Moreover, the tube area decrease in [6] was 17.4% (inactive). Further, the GLP1 secretion stimulation in assay [7] is 6.2% (inactive). In addition, the inhibition of viability in [8] was 65.7% (active). Besides, the viability decrease (inhibition) in [9] was 47.5% (inactive); in assay [10], 53.1% (active). The outcome in assay [11] and in assay [12] was inactive.

With `NC(N)=NC(=O)Cc1c(Cl)cccc1Cl`, the parasite load remaining in assay [13] was 29.4% (inactive) and 52.8% (inactive) and 54.1% (inactive). The viability in [13] was 118% and 76.4% and 154%. Moreover, the inhibition in assay [1] is 1% (inactive). Moreover, the fluorescence ratio (interference) in assay [2] was 1 (inactive). Moreover, the nuclear beta-catenin stimulation is -0.4% (inactive) in assay [3] (at 10 µM) and 2.6% in [3] (stimulation, at 2 µM). In assay [4], the insulin secretion stimulation was -2.2% (inactive). Besides, the viability decrease in assay [5] is 16.7% (inactive). Moreover, the tube area decrease in assay [6] is 11.5% (inactive). Moreover, in assay [7], the GLP1 secretion stimulation is -3% (inactive). Besides, the inhibition of viability in assay [8] is 68.9% (active). In addition, the viability decrease (inhibition) in assay [9] was 34.1% (inactive); in assay [10], 29% (inactive).

As to `NCCS(=O)(=O)O`, in assay [13], the parasite load remaining is 52.5% (inactive). For the same molecule, in assay [13], the viability worked out at 97.6%. The inhibition in assay [1] was -4% (inactive). Besides, in [2], the fluorescence ratio (interference) is 0.9 (inactive). Also, the nuclear beta-catenin stimulation in assay [3] (at 10 µM) is 5.3% (inactive); in [3] (stimulation, at 2 µM) it was 2.5%. Also, the insulin secretion stimulation in assay [4] is 2.6% (inactive). Moreover, in [5], the viability decrease was -1.3% (inactive). In addition, the tube area decrease in assay [6] was -12% (inactive). The GLP1 secretion stimulation in assay [7] was 0.3% (inactive). The inhibition of viability in assay [8] is -12.3% (inactive). The viability decrease (inhibition) in assay [9] was -4.6% (inactive); in [10], -1.5% (inactive).

Take `CCN1CCC[C@H]1CNC(=O)c1c(O)c(Cl)cc(Cl)c1OC`: the parasite load remaining in [13] was 132% (inactive) and 60.7% (inactive). Also, the viability in [13] was 135% and 99%. Moreover, the figures for the inhibition in assay [1], in [15] and in assay [16] were -2% (inactive), 1.19% (inactive) and 7.6% (inactive), respectively. The fluorescence ratio (interference) in assay [2] is 1 (inactive). Also, the fluorescence ratio in assay [14] was 0.94 (inactive); in [17], 0.77 (active). For the same molecule, in assay [18], the z-score was -0.335 (inactive). The nuclear beta-catenin stimulation is 0.6% (inactive) in [3] (at 10 µM) and 3.4% in assay [3] (stimulation, at 2 µM). The insulin secretion stimulation in assay [4] was -0.9% (inactive). The viability decrease in assay [5] is -21% (inactive). The tube area decrease in assay [6] was -4.8% (inactive). The GLP1 secretion stimulation in assay [7] was 2.2% (inactive). Moreover, the inhibition of viability in assay [8] is 9.13% (inactive). The results for the viability decrease (inhibition) in assay [9] and in [10] were -26.4% (inactive) and -11.6% (inactive), respectively.

For `CCCCCN(C)CCC(O)(P(=O)(O)O)P(=O)(O)O`, the parasite load remaining in assay [13] is 28% (inactive). Moreover, the viability in [13] was found to be 76.5%. Also, the nuclear beta-catenin stimulation was -3% (inactive) in assay [3] (at 10 µM) and 0.2% in [3] (stimulation, at 2 µM). In addition, the insulin secretion stimulation in [4] is 7.6% (inactive). Moreover, in [5], the viability decrease was 1.9% (inactive). For the same molecule, in [6], the tube area decrease was -11.9% (inactive). In addition, the GLP1 secretion stimulation in assay [7] is -0.5% (inactive). Moreover, the inhibition of viability in [8] was 9% (inactive). The viability decrease (inhibition) in assay [9] is 17.5% (inactive); in [10] it was 15.6% (inactive).
